Measured values from PubChem BioAssay AID629 (Emory University Molecular Libraries Screening Center, 2007).
The campaign covered roughly 86,000 compounds. About 1,400 (1.6%) were called active. The list comes from a sample in which actives are over-represented; it also holds similar structures and randomly drawn compounds. Unmarked numbers belong to inactive results. Rule as the data show it: active = inhibition above about 50%; inactive = the rest.

biological target: Estrogen receptor (Homo sapiens) (UniProt P03372); experiment: blockers of SRC-1 peptide recruitment to ERα – biochemical, TR-FRET, ERα LBD, estradiol-bound, primary screen (AID 629); conditions: TR-FRET ER-alpha LBD / SRC-1 peptide, at 25.6 µM, active compounds read high;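 also: 0% = receptor plus peptide control and 100% = peptide only without receptor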
Sequence (P03372 whole entry, looked up, the tested form may be a part): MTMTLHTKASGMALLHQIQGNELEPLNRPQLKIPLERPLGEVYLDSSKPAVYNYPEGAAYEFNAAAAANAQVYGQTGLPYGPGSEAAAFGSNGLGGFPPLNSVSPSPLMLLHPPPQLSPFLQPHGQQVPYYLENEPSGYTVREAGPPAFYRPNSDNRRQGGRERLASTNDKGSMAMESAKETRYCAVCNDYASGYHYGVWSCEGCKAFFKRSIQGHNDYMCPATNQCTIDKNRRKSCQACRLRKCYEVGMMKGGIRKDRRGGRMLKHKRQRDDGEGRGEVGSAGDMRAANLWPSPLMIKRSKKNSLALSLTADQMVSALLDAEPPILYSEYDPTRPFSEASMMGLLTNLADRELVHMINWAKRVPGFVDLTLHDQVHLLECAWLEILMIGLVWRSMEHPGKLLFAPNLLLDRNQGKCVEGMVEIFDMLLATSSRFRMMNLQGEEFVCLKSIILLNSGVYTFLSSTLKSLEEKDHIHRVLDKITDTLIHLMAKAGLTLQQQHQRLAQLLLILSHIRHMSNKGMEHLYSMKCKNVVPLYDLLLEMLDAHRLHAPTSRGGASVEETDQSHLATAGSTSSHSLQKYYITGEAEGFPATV

| Compound | inhibition |
| --- | --- |
| CNC(=O)c1c(NC(=O)c2ccc(S(=O)(=O)N3CCOCC3)cc2)sc2c1CCC2 | 94.5% [fluorescence artefact?] (active) |
| O=C(Nc1ccc2c(c1)OCCO2)C(c1ccc(F)cc1)N1CCCCC1 (stereo unspecified) | 1.74% |
| Cn1c(=NC(=O)CSCC(=O)N2CCOCC2)sc2ccccc21 | -10.2% |
| COc1ccc(C)cc1-n1nnnc1SCC(=O)c1cc(C)n(Cc2ccco2)c1C | 56% [fluorescence artefact?] (active) |
| CCc1nc2oc3ccccc3c(=O)c2c(=O)n1Cc1ccc(OC)cc1 | 21% |
| COc1ccc(Cc2nnc(NS(=O)(=O)Cc3ccccc3)s2)cc1 | -16.5% |
| COc1ccc2[nH]c(=O)c(-c3noc(-c4ccc(F)cc4)n3)cc2c1 | 72.5% [fluorescence artefact?] (active) |
| COc1ccc(C)cc1S(=O)(=O)NCCc1ccccc1 | 8.31% |
| CN(C)c1ccnc2sc3c(=O)n(-c4ccc(Cl)cc4)cnc3c12 | 42.5% |
| CCSc1ccccc1C(=O)NCc1ccc(OC)cc1 | -6.6% |
| O=C(NCC(=O)N(Cc1cccs1)C(C(=O)NC1CCCCC1)c1ccco1)c1cccs1 (stereo unspecified) | -0.84% |
| Cc1cc(C)n(-c2nnc(C)n2NC(=O)c2cccc(Cl)c2)n1 | -8.09% |
| Cc1cc(N2CCN(S(=O)(=O)c3ccc(C)c(C)c3)CC2)c2ccccc2n1 | 16.1% |
| COc1ccc(CCn2c(=N)c(C(=O)NCc3ccco3)cc3c(=O)n4cccc(C)c4nc32)cc1 | 65.7% [fluorescence artefact?] (active) |
| CCOC(=O)N1CCN(C(=O)CSc2ccc(Cl)cc2)CC1 | -2.04% |
| Cc1ccc(-c2noc(CSc3nnnn3-c3ccccc3)n2)cc1 | -3.97% |
| COC(=O)c1cnn2c(C(F)(F)F)cc(-c3ccco3)nc12 | 62.1% (active) |
| O=C(c1ccc2c(c1)OCO2)N1CCOCC1 | -17.2% |
| CCOC(=O)/C=c1\s/c(=C\c2ccccc2OC)c(=O)n1CC(=O)N1CCOCC1 | -4.48% |
| COc1ccc(-n2c(SCC(=O)Nc3ccc4c(c3)OCO4)nnc2C(C)N2CCCCC2)cc1 (stereo unspecified) | 55.2% (active) |
| O=C(c1cccnc1NCc1ccccc1)N1CCOCC1 | -6.49% |
| COC(=O)CSc1nc(C)c2ccc(OC)cc2n1 | -6.48% |
| CC(=O)NC1=NN(C(C)=O)C(C)(c2ccc(Cl)s2)S1 (stereo unspecified) | 2.57% |

| Compound | inhibition |
| --- | --- |
| Cc1ccc(Cn2c(C)nc3c(c2=O)c2nc4ccccc4nc2n3Cc2ccco2)cc1 | 45.1% |
| CCc1ccc(CNC(=O)CCc2nc(-c3cccs3)no2)cc1 | 0.94% |
| COc1ccc(-c2nnc(SCC(=O)c3ccc4c(c3)OCCO4)o2)cc1 | 22.7% |
| OC(CN=c1sc2ccccc2n1CC(O)COc1ccccc1)COc1ccccc1 (stereo unspecified) | -21.1% |
| COc1ccc(C(=O)Cc2cnn(-c3ccccc3)c2)c(O)c1 | -7.1% |
| CS(=O)(=O)n1nc(-c2ccccc2)nc1NCc1ccco1 | -3% |
| Cc1cc(C)c2c(n1)nn1c(N3CCN(c4cccc(Cl)c4)CC3)cc(C)nc21 | 73.8% (active) |
| COCCCn1c(Cc2csc(Nc3cccc(Cl)c3)n2)nnc1SCC(=O)OC1CCCCC1 | 67.4% [fluorescence artefact?] (active) |
| COCCn1c(SCc2nnc(-c3ccc(OC)c(OC)c3)o2)nc2sc3c(c2c1=O)CCC3 | -16.5% |
| O=c1c2ccccc2nnn1CSc1nnnn1-c1ccccc1 | -0.34% |
| Cc1cc(C)c2c(n1)nn1c(N3CCOCC3)cc(C)nc21 | 10.7% |
| CCc1nnc(NC(=O)CCC(=O)NCc2ccccc2OC)s1 | -1.4% |
| O=C(CCC(=O)c1cccs1)NCc1ccccc1 | 3.23% |
| CC1(C)C2CCC13CS(=O)(=O)NC3C2 (stereo unspecified) | 3.36% |
| O=C(Nc1nncs1)c1cccc(S(=O)(=O)N2CCCCC2)c1 | -7.35% |
| Oc1c(CN2CCN(c3ccc(F)cc3)CC2)cc(Cl)c2cccnc12 | -0.01% |
| CC1CCc2c(sc(NC(=O)c3ccc(Cn4cc(Br)cn4)o3)c2C(N)=O)C1 (stereo unspecified) | 50.6% (active) |
| COc1ccc(N2CCN(C(=O)CSc3nc4cc(OC)c(OC)cc4cc3C#N)CC2)cc1 | 51.1% [fluorescence artefact?] (active) |
| COC(=O)c1cccc(N(C(=O)c2ccco2)C(C(=O)NC2CCCC2)c2ccco2)c1 (stereo unspecified) | -14.6% |
| COC(=O)c1cn(-c2ccccc2)nc1-c1cccnc1 | 1.49% |
| FC(F)(F)c1nnc2sc(-c3ccco3)nn12 | 2.64% |
| O=c1c2ccccc2nc(CSc2nnnn2-c2ccccc2)n1-c1ccccc1 | 70% [fluorescence artefact?] (active) |
| CCNCCC(=O)N1c2ccccc2Sc2ccc(NC(=O)OCC)cc21 | -22% |

| Compound | inhibition |
| --- | --- |
| Cc1nnc(SC(C)C(=O)Nc2ccc(S(=O)(=O)NC3CCCCC3)cc2)s1 (stereo unspecified) | 21.6% |
| C/C=C/C(=O)Nc1nnc(C(C)C)s1 | -19.7% |
| CCN(CC)C(=O)CN(c1cccc(OC)c1)S(=O)(=O)c1ccc(C)cc1 | 0.16% |
| COc1cc(-c2nc(-c3ccncc3)no2)cc(OC)c1OC | -8.51% |
| COc1ccc(C(=O)Nc2nc(-c3ccc(S(=O)(=O)N4CCOCC4)cc3)cs2)cc1 | 3.26% |
| CC(Sc1nc2ccccc2c(=O)n1Cc1ccco1)C(=O)c1ccccc1 (stereo unspecified) | 4.97% |
| Cc1cccc(N2CCN(C(c3ccc(N(C)C)cc3)c3nnnn3C(C)(C)C)CC2)c1C (stereo unspecified) | 1.11% |
| CS(=O)(=O)N(CC(=O)NCc1ccco1)c1ccc2c(c1)OCO2 | 53.8% (active) |
| O=C(CN1CCN(C(=O)c2ccco2)CC1)Nc1ccc2c(c1)OCO2 | -22.6% |
| O=C(COC(=O)CCC(=O)c1cccs1)NCc1ccco1 | 71.3% (active) |
| COC(=O)C1=C(Nc2ccc(C)cc2)C=C(C)C(C(=O)OC)C1c1ccc(F)cc1 (stereo unspecified) | -7.97% |
| Cc1ccc2nc(SC(C)C(=O)NCc3ccco3)[nH]c2c1 (stereo unspecified) | 0.42% |
| COc1ccc(S(=O)(=O)NCc2ccc(C(=O)N(C)Cc3ccco3)cc2)cc1 | 2.78% |
| O=C(NCc1ccco1)c1cnn2c(C(F)(F)F)cc(-c3ccco3)nc12 | 6.58% |
| CC(C)(C)c1ccc(C(=O)NCC(=O)OCN2C(=O)c3ccccc3C2=O)cc1 | 0.65% |
| CCOC(=O)N1CCN(C(=O)c2cc3c(ccc4ccccc43)oc2=O)CC1 | -9.07% |
| O=C(c1cc2sccc2n1Cc1ccc(F)cc1)N1CCc2ccccc21 | -24.7% |
| O=C(CSCc1c(F)cccc1Cl)NCC1CCCO1 (stereo unspecified) | -1.37% |
| CCCCCCc1cc2cc(-c3nnc(-c4cccc(OC)c4)o3)c(=O)oc2cc1O | -2.99% |
| COc1ccc(OC)c(-n2nnnc2SCC(=O)Nc2cc(C)ccc2OC)c1 | 4.13% |
| CC(C)(C)c1ccc(OC2=CS(=O)(=O)c3ccccc32)cc1 | -1.62% |
| Cn1c(=NC(=O)C2CC2)sc2cc(F)cc(F)c21 | -0.62% |
| CCOc1ccc(-c2nnc(-c3ccco3)o2)cc1 | -0.96% |

| Compound | inhibition |
| --- | --- |
| Cc1nnc2sc(-c3ccco3)nn12 | 0.95% |
| CCOC(=O)/C(C#N)=C\c1c(C)cc(C)c(COC(C)=O)c1C | -6.55% |
| Cc1cccc(NC(=O)Cn2cc(C(=O)c3ccco3)c3ccccc32)c1 | 52.3% (active) |
| CCOC(=O)N1CCN(C(c2cccnc2)c2ccc3cccnc3c2O)CC1 (stereo unspecified) | 53.3% [fluorescence artefact?] (active) |
| O=C(CN1C(=O)CC(c2ccccc2)=Nc2ccccc21)NC1CCCCC1 | -6.54% |
| CCCCOc1ccccc1/C=c1/sc2nc(-c3oc4ccccc4c3C)nn2c1=O | 50% (active) |
| CCOC(=O)c1[nH]c2ccc(OC)cc2c1NC(=O)CCN1CCN(Cc2ccccc2)CC1 | 0.69% |
| CCO/C([O-])=N/c1c[n+](N2CCOCC2)no1 | 51.1% (active) |
| c1ccc(-c2nc(NCc3ccco3)c3ccccc3n2)cc1 | 2.5% |
| COc1ccc(CC(=O)Nc2ccc(-c3nnc(-c4ccc(C)cc4)o3)cc2)cc1 | 8.24% |
| O=C(c1cn(-c2ccccc2)nc1-c1cccnc1)N1CCCCC1 | 93.3% [fluorescence artefact?] (active) |
| O=S(=O)(NN=C1CCCCCCC1)c1ccc(Br)cc1 | -3.65% |
| Cc1nc2sc(C(c3ccco3)N3CCOCC3)c(O)n2n1 (stereo unspecified) | -24% |
| O=C(CSc1nnc(-c2cccnc2)n1CCc1ccccc1)NCc1ccccc1 | -17.8% |
| COc1ccc(-c2nn3c(-c4ccccc4)nnc3s2)cc1OC | 3.83% |
| CCCc1ccc(-c2csc(NC(=O)Cc3cccs3)n2)cc1 | 7.36% |
| Brc1ccc(-c2nnc(-c3ccccc3)o2)o1 | 12.2% |
| O=C(NCc1ccccn1)c1ccc2nc(-c3ccco3)c(-c3ccco3)nc2c1 | 88% [fluorescence artefact?] (active) |
| O=C(/C=C/NNC(=O)c1cccc(Br)c1)c1ccccc1 | -3.8% |
| O=C(CCn1c(SCC(=O)c2ccccc2)nc2ccccc2c1=O)NCc1ccc(F)cc1 | 47.2% |
| Cc1cc(NC(=O)CSc2nc(C(C)C)nc3sc4c(c23)CCC(C)C4)no1 (stereo unspecified) | -14.6% |
| CCN(CC)CC(=O)c1c[nH]c2ccc(OC)cc12 | -8.61% |
